Measured values from the supplement of paper PMC7156485.
± gives the standard deviation of the averaged measurements.

These molecules were tested on HCC1569 (assay: cell number relative to DMSO (% of DMSO); higher = more cells (less growth inhibition / toxicity)). Conditions: concentration: 10 µM; 24 h.
Method in brief: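 HCC1569 and TDF cells were seeded at 800 per well in 384-well plates in RPMI with 10% FBS and treated with compounds at 10 µM for 24 h at 37 °C, in triplicate. After fixation in 3.7% formaldehyde, cells were stained with a rabbit anti-H1.0 antibody, an AlexaFluor 647 secondary and DAPI, and six fields per well were imaged at ×10. H1.0 nuclear intensity or cell number is given as percent of the plate control, using the median of replicates, with HCC1569 values smoothed for positional effects.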
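Further: TDF denotes transformed human dermal fibroblasts of mesenchymal origin.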

Row | SMILES | cell number
1 | CCCCCCCCCCCCCCCC(=O)OC1C(SC)OC(C(NC(=O)C2CC(CCC)CN2C)C(C)Cl)C(O)C1O.Cl (stereo not given) [Clindamycin palmitate.HCl] | 96.5
2 | CCC=CCC=CCC=CCC=CCC=CCCCC(=O)O [Eicosapentaenoic acid] | 106 ± 9.9
3 | CC(C)[N+]1(C)C2CCC1CC(OC(=O)C(CO)c1ccccc1)C2.[Br-] (stereo not given) [Ipratropium.Br] | 102
4 | CC(C=CC1=C(C)CCCC1(C)C)=CC=CC(C)=CC(=O)O [13-cis Retinoic acid] | 98.1 ± 4.4
5 | O=C(Oc1cc(S(=O)(=O)c2ccccc2)ccc1[N+](=O)[O-])c1ccc(Cl)cc1 [2-nitro-5-(phenylsulfonyl)phenyl 4-chlorobenzoate] | 99.5
6 | O=C(NC(Cc1ccccc1)C(=O)CCl)OCc1ccccc1 [Z-L-Phe chloromethyl ketone] | 54.9
7 | O=c1c(-c2ccc(O)cc2)coc2cc(O)ccc12 [Daidzein] | 101 ± 2.1
8 | COc1cc2c3cc1Oc1cc(ccc1O)CC1c4c(cc(OC)c(O)c4Oc4ccc(cc4)CC3N(C)CC2)CC[N+]1(C)C.Cl.[Cl-] (single isomer, unassigned; (+)) [(+)-Tubocuraraine chloride] | 108
9 | Brc1ccc(C2CN3CCSC3=N2)cc1.O=C(O)C(=O)O (stereo not drawn) [S(-)-p-Bromotetramisole oxalate] | 107
10 | CN(C)CCC=C1c2ccccc2CCc2ccccc21.Cl [Amitriptyline.HCl] | 105
11 | CC(=O)Oc1cc(C(C)C)c(OCCN(C)C)cc1C.Cl [Moxisylyte hydrochloride] | 105
12 | COc1ccc(C2CC(=O)c3c(O)cc(OC4OC(CO)C(O)C(O)C4OC4OC(C)C(O)C(O)C4O)cc3O2)cc1O (stereo not given) [Neohesperidin] | 99.8
13 | O=c1ccc2cc3ccoc3cc2o1 [7H-furo[3,2-g]chromen-7-one] | 96.4
14 | CCCCCC(=O)C=CC1C(O)CC(O)C1CC=CCCCC(=O)O (stereo not given) [15-keto-prostaglandin F2a] | 101
15 | CC[N+](CC)(CC)CCOc1cccc(OCC[N+](CC)(CC)CC)c1OCC[N+](CC)(CC)CC.[I-].[I-].[I-] [Gallamine triethiodide] | 101
16 | Cl.Cl.Fc1ccc(C(c2ccc(F)cc2)N2CCN(CC=Cc3ccccc3)CC2)cc1 [Flunarizine.2HCl] | 97.6
17 | Cl.NCCS [Cysteamine hydrochloride] | 101
18 | COc1cc2nc(N3CCN(C(=O)C4COc5ccccc5O4)CC3)nc(N)c2cc1OC (stereo not given) [Doxazosin] | 96.5
19 | CC1C(NC(=O)C(=NOC(C)(C)C(=O)O)c2csc(N)n2)C(=O)N1S(=O)(=O)O (stereo not given) [Aztreonam] | 105
20 | CC(C)=CCCC(C)=CCOc1ccc2ccc(=O)oc2c1 [Auraptene] | 105

Row | SMILES | cell number
21 | CCCCCCCNC1CCCC1CCCCCCC(=O)O (racemic) | 99.7
22 | N[C@@H](CC(=O)O)C(=O)O [L-Aspartic acid] | 104
23 | O=c1cc(-c2cccc3c2Sc2ccccc2S3)oc(N2CCOCC2)c1 | 83.2
24 | COc1cccc(/C=N/CC/N=C/c2cccc(OC)c2[O-])c1[O-].[Cl-].[Mn+2] | 99.1
25 | CC1=NN(c2ccccc2)C(=O)C1 | 101
26 | CC1COC2=C1C(=O)C(=O)c1c2ccc2c1CCCC2(C)C (stereo not given) [Cryptotanshinone] | 96.6
27 | O=c1c(-c2ccc(O)cc2)coc2cc(OC3OC(CO)C(O)C(O)C3O)cc(O)c12 (stereo not given) [Genistin] | 103
28 | CCCCCCCCCCCCCC=CC(O)C(CO)NC(=O)CCCCCCCCCCCCCCC (stereo not given) [C16 Ceramide] | 96.6
29 | Cc1ccc(S(=O)(=O)N2c3ccccc3Oc3ccccc32)cc1 [10-[(4-methylphenyl)sulfonyl]-10H-phenoxazine] | 53.5
30 | COc1cc(C(=O)OC2CC(C)=CCCC(C)=CC(O)C2C(C)C)ccc1O (stereo not given) [Tschimganidin] | 102
31 | CC(C)c1ccc2c(c1)c(SC(C)(C)C)c(CC(C)(C)C(=O)[O-])n2Cc1ccc(Cl)cc1.[Na+] | 102
32 | CCCCCC=CCC=CCC=CCC=CCCCC(=O)OC(CO)COC(=O)CCCCCCCCCCCCCCCCC (stereo not given) [1-Stearoyl-2-arachidonoyl-glycerol] | 100
33 | CC(=O)NC(C(=O)O)C(C)(C)SN=O (stereo not given) [S-Nitroso-N-acetylpenicillamine] | 105
34 | O=C(Nc1cc(C(F)(F)F)cc(C(F)(F)F)c1)c1cc(Cl)ccc1O | 57
35 | O=C1CC(c2ccc(O)c(O)c2)Oc2c1ccc(OC1OC(CO)C(O)C(O)C1O)c2O (stereo not given) [Flavanomarein] | 102
36 | COc1cc(SC)ccc1C(=O)N1CCC(Cc2ccccc2)CC1 [p38 MAP Kinase Inhibitor VI, JX401] | 104
37 | CC1CCC2(C(=O)O)CCC3(C)C(=CCC4C5(C)CCC(O)C(C)(C)C5CCC43C)C2C1C (stereo not given) [Ursolic acid] | 100
38 | CN1CCN(C2=Nc3ccccc3Sc3ccc(Cl)cc32)CC1 [Clothiapine] | 103
39 | COc1cc2c3cc1Oc1cc(ccc1O)CC1c4c(cc(OC)c(O)c4Oc4ccc(cc4)CC3N(C)CC2)CC[N+]1(C)C (single isomer, unassigned; (+)) [(+)-Tubocurarine chloride] | 103
40 | CCCCCC(O)C=CC1=C(CC=CCCCC(=O)O)C(=O)CC1 (stereo not given) [Prostaglandin B2] | 109
